Only some compounds are listed: those with a hit (about 7.4% of all), similar ones and a draw of the others.
TSHR agonist = qHTS Assay for Agonists of the Thyroid Stimulating Hormone Receptor | HEK293-CNG-TSHR cells (CNG channel as cAMP sensor), membrane potential dye, cAMP | AID 926, 2007 | hit rate 0.48% among 73,000 | Potency, µM (highest dose often 57.1 µM), for the others: top-dose activation, hits mostly activators; active = well fitted activation curve with a large enough effect in the main read-out, with a control signal flat, not every such curve was filed as active; inconclusive = small, poorly fitted or top-dose-only effect, or a change in a side signal; inactive = no such curve, though single readings can be large or run the other way; % of control where 0% means no effect;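 also: the control signal comes from parental cells without the receptor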
Target sequence (P16473 whole entry, looked up): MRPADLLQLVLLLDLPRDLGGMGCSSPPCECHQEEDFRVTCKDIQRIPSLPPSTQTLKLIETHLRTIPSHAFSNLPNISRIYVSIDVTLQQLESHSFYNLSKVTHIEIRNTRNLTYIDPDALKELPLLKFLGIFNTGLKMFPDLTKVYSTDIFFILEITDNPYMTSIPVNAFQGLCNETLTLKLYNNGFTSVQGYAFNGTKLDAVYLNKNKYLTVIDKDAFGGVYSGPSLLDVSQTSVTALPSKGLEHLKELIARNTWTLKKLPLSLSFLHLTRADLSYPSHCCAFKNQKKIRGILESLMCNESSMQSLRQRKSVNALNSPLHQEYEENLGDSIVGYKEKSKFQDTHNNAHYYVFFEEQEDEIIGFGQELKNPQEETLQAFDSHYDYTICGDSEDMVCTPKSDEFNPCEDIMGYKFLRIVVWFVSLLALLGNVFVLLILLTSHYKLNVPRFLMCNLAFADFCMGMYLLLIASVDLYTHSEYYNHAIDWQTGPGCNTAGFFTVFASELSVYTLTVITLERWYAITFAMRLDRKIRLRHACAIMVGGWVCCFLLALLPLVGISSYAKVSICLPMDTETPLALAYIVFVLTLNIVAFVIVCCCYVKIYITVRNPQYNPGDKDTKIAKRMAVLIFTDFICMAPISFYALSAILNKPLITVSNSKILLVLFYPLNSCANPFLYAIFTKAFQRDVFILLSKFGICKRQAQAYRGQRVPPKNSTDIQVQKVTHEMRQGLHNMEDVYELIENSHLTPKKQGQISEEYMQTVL
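HEK 293 cells stably expressing TSHR and a modified CNG channel, with CNG-only parental cells as counterscreen, were preloaded 60 min at room temperature with membrane potential dye containing 100 uM RO 20-1724. Compound exposure was 30 min, and depolarization was read as fluorescence at 590 nm.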
ERK AVP block = qHTS Assay for Inhibitors of the ERK Signaling Pathway using a Homogeneous Screening Assay. HEK293-V1b, vasopressin-stimulated pERK AlphaScreen. Potency, µM (titrated, usually from 57.5 µM), for the others: top-dose activity, negative = inhibition, most hits filed as inhibitors. hit rate 0.99% among 72,000. AID 995, 2007; also: % is scaled to controls: 0 for no effect and ±100 for the full control effect; nearly all actives have a fitted effect of over 55% in size
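Overnight-seeded V1b-HEK293 cells in 1% FBS got compound, then vasopressin (25 nM final, 5 min, 37C), then lysis buffer. AlphaScreen detection of phospho-ERK; activity normalized to basal and full-stimulation controls.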
Tau fil binding = qHTS Assay for Tau Filament Binding; recombinant tau filaments, thioflavin S fluorescence, 15 h; filaments grown with octadecylsulfate alongside compound; Potency, µM (top dose mostly 57.1 µM), without a hit: at the top dose activity change, negative = inhibition; hit rate 2% among 71,000; AID 596, 2007;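 also: % is scaled to controls: 0 for no effect and ±100 for the full control effect; actives lower thioflavin S fluorescence by blocking filaments or displacing dye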
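His-tagged recombinant human tau (exons 2, 3 and 10 included), 1 uM, was induced to fibrillize by 30 uM sodium octadecylsulfate with compound present. After 15 h at 37 C, thioflavine S fluorescence (ex 450, em 510 nm) was read.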
CRE Fsk mod = Cell signaling CRE-BLA (Fsk stim). CHO CRE-bla reporter (cAMP response element driving beta-lactamase), forskolin EC10, beta-lactamase ratio. Potency, µM (doses to about 38.2 µM), for inactives: at the top dose activity change, negative = inhibition, hits mostly activators. hit rate 2.5% among 71,000; active = well fitted activation curve with a large enough effect in the signal ratio, with a control signal flat, not every such curve was filed as active; inconclusive = small, poorly fitted or top-dose-only effect, or effect the other way, or a change in a side signal; the % refers to the signal ratio; also: % of control where 0% means no effect
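CRE-bla CHO reporter cells treated with compound titration plus EC10 NKH 477 (water-soluble forskolin), incubated 3 h at 37 °C; CCF4 loading 2 h at room temperature, 460/530 nm emission ratio read, AC50 values derived for positive or negative modulators.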
HEK293 cAMP ctrl = qHTS Assay for Agonists of the Thyroid Stimulating Hormone Receptor: Activators of Intracellular cAMP Concentrations in Parental HEK 293; AID 938, 2007; parental HEK293 CNG cAMP sensor, membrane potential fluorescence; hit rate 2.5% among 73,000; Potency, µM (highest dose often 57.1 µM), inactives show at the highest dose activation, most hits filed as activators; also: % of control where 0% means no effect; nearly all actives have a fitted effect of over 55% in size
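Parental HEK 293 cells stably expressing a cAMP-gated CNG channel were loaded with membrane potential dye containing 100 uM RO 20-1724 for 60 min. Compound added for 30 min; depolarization read as fluorescence intensity at 590 nm.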
Active calls of the source: *; i = inactive; ? = inconclusive; nt = not tested or not shown; [ ] = another dose, or the depositor's remark. Unless noted, calls follow the shape of the dose curve; as a rule, active = well fitted curve in the direction sought with a large enough effect; inconclusive = small, poorly fitted or top-dose-only effect, or another doubt; inactive = no such curve, though single readings can be large; an effect the other way counts as inactive or inconclusive. Potency is read from the fitted curve at half-maximal effect.

SMILES	TSHR agonist	ERK AVP block	Tau fil binding	CRE Fsk mod	HEK293 cAMP ctrl
C[C@@]12CCC(=O)C=C1CC[C@H]1[C@@H]2[C@@H](O)C[C@]2(C)[C@@H]1CC[C@@]2(O)C(=O)COC(=O)C1CCCC1	7%[11.4 µM]	0%[11.5 µM]	5%[11.4 µM]	-8%[7.6 µM]	11%[11.4 µM]
O=C(CCCOc1ccccc1)N1CCN(c2ccccn2)CC1	?	25µM*	-11%	-3%	?
CCc1c(C)c2cc(Cl)c(O)c(CN(C)C)c2oc1=O	-2%	-10%	-12%	10µM*	2%
CC(=O)N1CCCc2cc(S(=O)(=O)N(C)CCC#N)ccc21	-2%	6%	1%	-11%	3%
CC1(Cc2cn(CCC#N)c3ccccc23)OCCO1	16µM*	-1%	18%	?	15%
O=C(c1cc2nc(-c3ccc(F)cc3)cc(C(F)(F)F)n2n1)N1CCCC1	9%[11.4 µM]	17%	-7%[11.4 µM]	?	0%[11.4 µM]
O=c1c(-c2cc(F)cc(F)c2)nc2cnc(N3CCNCC3)nc2n1Cc1ccc(F)cc1	-3%	?	4µM*	?	-16%
O=C(NCc1ccc2c(c1)OCO2)c1nn(-c2ccccc2)c(=O)c2ccccc12	?	6%	18%	?	25µM*
Cc1nn2c(c1-c1ccccc1)NC1=C(C(=O)CCC1)C2c1cccnc1 (configuration not stated)	13%	7%	-15%	24%	20%
COCCNC(=O)C(c1ccco1)N(Cc1ccc(OC)cc1)C(=O)Cn1nnc2ccccc21 (configuration not stated)	-4%	-7%	7%	?	2%
O=C(/C=C\c1ccccc1)c1ccccc1O	-5%[11.4 µM]	-20%[11.5 µM]	nt	nt	3%[11.4 µM]
O=C(c1ccco1)N1CCN(C(=O)N2c3ccccc3Sc3ccccc32)CC1	nt	?	279%	1µM*	27%
Cc1ccc(O)c(-c2cc(C(=O)Nc3ccc(S(=O)(=O)N4CC(C)OC(C)C4)cc3)[nH]n2)c1 (configuration not stated)	-18%	?	i	?	-5%
N#Cc1ccc2ccn(CC(=O)NC3CCCCC3)c2c1	?	1%	2%	-2%	16µM*
CCOC(=O)CSc1ccc2nnc(-c3ccncc3)n2n1	-5%	nt	-9%	16%	6%
N[C@@H](C(=O)O)c1cc(O)ccc1Cl	4%	11%	?	?	14%
O=C(O)/C=C\c1c2ccc(=O)c(O)c-2oc2c(O)c(O)ccc12	0%[11.4 µM]	?	5µM*	1%[7.6 µM]	6%[11.4 µM]
O=C(Nc1ccc(N2CCN(C(=O)c3ccc(Cl)cc3)CC2)cc1)c1ccc(Br)o1	-34%	?	25µM*	?	-13%
CC(C)CN1CC[C@@]2(CCCN(C(=O)c3cnccn3)C2)C1	6%	1%	8%	-4%	23%
COc1ccc(OC)c2c(C)cc(N3CCN(C(=O)c4ccc(F)cc4)CC3)nc12	-13%	32µM*	-28%	5%	-17%
N#Cc1cc2sc3nnc(-c4ccncc4)n3c2cc1C#N	-3%	0%	7.9µM*	14%	5%
COc1ccc(CCNC(=O)CSc2nnnn2-c2ccccc2)cc1	29%	7%	-6%	-11%	29%
CC1CCN(c2oc(-c3cccc4ccccc34)nc2C#N)CC1	11%	14%	12%	10µM*	17%
N#CC1=C(N)Oc2cc(O)ccc2C1c1cccs1 (configuration not stated)	4%	-20%	67%	5%	6%
COc1ccc(-c2nc3cnc(N4CCNCC4)nc3n(CCc3ccccc3)c2=O)cc1	-5%	34%	72%	?	-26%
SMILES	TSHR agonist	ERK AVP block	Tau fil binding	CRE Fsk mod	HEK293 cAMP ctrl
O=C(c1ccncc1)N1CCC2(CC1)CCN(c1ccccn1)CC2	?	?	8%	-5%	?
COC(=O)c1ccc(C(NC(=O)OCc2ccccc2)/C(F)=C/[C@@H](C)C(=O)Nc2ccc(OC)cc2)cc1 (some centres not stated)	23%	2%	320%	1%	10%
Cn1c(=O)n(Cc2ccc(F)cc2)c(=O)c2c1nc1n2CCCN1C1CCCCC1	-22%	-19%	-12%	10µM*	-7%
O=C(/C=C\c1ccc(O)c(O)c1)OCCc1ccccc1	?	?	7%	-13%	?
CCCNC(=O)C1=C(C)C(=O)OC12CCC(C)CC2 (configuration not stated)	6%	-15%	-19%	-1%	19%
CC(CCc1ccccc1)NC(=O)c1cc2sccc2n1C (configuration not stated)	25µM*	nt	nt	nt	41%
CCOC(=O)c1c(NC(=O)c2cccs2)sc2c1CCCC2	4%	39%	245%	9%	1%
CC1=C(C(=O)Nc2ccccc2)C(c2ccco2)C(C#N)=C(SCc2ccccc2)N1 (configuration not stated)	nt	19%	81%	?	26%
CCOC(=O)C1=C(C)OC(N)=C(C#N)C1c1cc2c(cc1Br)OCO2 (configuration not stated)	nt	13%	23%	5%	22%
COc1ccc2[nH]cc(CCNc3nc(-c4ccccc4OC)nc4ccccc34)c2c1	-19%	?	2.5µM*	?	-28%
Cc1ccc(-c2cn(S(=O)(=O)c3cccc4nsnc34)nc2N)cc1	-35%	-6%	16µM*	-7%	-23%
CCCn1c(NC(=O)c2ccc(C)cc2)nc2ccccc21	?	1%	35%	?	25µM*
COC(=O)C1CCN(C(c2cc(OC)c(OC)c(OC)c2)c2sc3nc(C)nn3c2O)CC1 (configuration not stated)	-10%	nt	-20%	13µM*	-5%
Cn1c(=O)c(CCc2ccccc2)nc2cnc(N3CCNCC3)nc21	20%	-6%	32%	?	14%
CCn1c2ccccc2c2nnc(SCc3ccccc3)nc21	nt	14%	-22%	3.2µM*	13%
O=C(Cn1c(-c2ccccc2)noc1=O)Nc1ccc(S(=O)(=O)N2CCOCC2)cc1	-11%	-14%	12%	-15%	-15%
CCOc1ccc(N2C(=O)CC(/C=C3/N(C)c4ccccc4C3(C)C)C2=O)cc1 (configuration not stated)	1%	-9%	25µM*	?	-5%
CCNc1nc(CC)nc2c1oc1ccccc12	11%	-17%	4%	7.9µM*	7%
Fc1ccc([C@H]2CCNCC2COc2ccc3c(c2)OCO3)cc1 (some centres not stated)	nt	4%	nt	nt	nt
O=[N+]([O-])c1cccc(/C=N\Nc2ccc3ccccc3n2)c1O	-13%[11.4 µM]	-25%[11.5 µM]	3.2µM*	13%[7.6 µM]	-5%[11.4 µM]
O=C(c1ccco1)N1CCN(c2ncnc3c2[nH]c2ccc(Br)cc23)CC1	-8%	?	96%	0.25µM*	-14%
N#Cc1nc(COc2ccc(F)cc2)oc1N1CCC(Cc2ccccc2)CC1	?	17%	14%	?	4µM*
O=c1cnnc(SCCc2ccccc2)[nH]1	?	?	7.9µM*	9%	32µM*
Cc1nc2ccccc2c(=O)n1NCc1cc(Br)cs1	?	7%	-15%	-24%	16µM*
CCOC(=O)c1oc2ccc(Br)cc2c1CSc1nnc(C)s1	?	12%	18%	?	32µM*

Source: PubChem
